In the library only some 2.9% were active in any assay of this set; here they are far more common.
Myeloid diff 2: induction of myeloid progenitor differentiation, primary screen, cell-based, flow cytometry, MLPCN library; calls only at 10 µM; ER-HoxA9 myeloid progenitors, lysozyme-GFP differentiation; 1% of 360,000 active;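 active = normalized GFP-positive differentiation at or above the plate's own cutoff, the solvent-only control mean plus 3 SD; inconclusive = no clear call, values can overlap the other calls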;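 note: cells exposed to compound for four days before flow analysis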
DAGLB inh: DAGLB lipase inhibitors, primary screen, biochemical, fluorescence, HTS | 0.059% of 340,000 active | Diacylglycerol lipase-beta (Homo sapiens), Q8NCG7 | inhibition, % at 5.17 µM | HEK293T DAGLB membrane lysate, EnzChek fluorogenic substrate | AID 504411, 2011; in the data active = inhibition above about 34%;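 note: 0% = enzyme with vehicle and 100% = wells lacking enzyme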
Target sequence (Q8NCG7 whole entry, looked up): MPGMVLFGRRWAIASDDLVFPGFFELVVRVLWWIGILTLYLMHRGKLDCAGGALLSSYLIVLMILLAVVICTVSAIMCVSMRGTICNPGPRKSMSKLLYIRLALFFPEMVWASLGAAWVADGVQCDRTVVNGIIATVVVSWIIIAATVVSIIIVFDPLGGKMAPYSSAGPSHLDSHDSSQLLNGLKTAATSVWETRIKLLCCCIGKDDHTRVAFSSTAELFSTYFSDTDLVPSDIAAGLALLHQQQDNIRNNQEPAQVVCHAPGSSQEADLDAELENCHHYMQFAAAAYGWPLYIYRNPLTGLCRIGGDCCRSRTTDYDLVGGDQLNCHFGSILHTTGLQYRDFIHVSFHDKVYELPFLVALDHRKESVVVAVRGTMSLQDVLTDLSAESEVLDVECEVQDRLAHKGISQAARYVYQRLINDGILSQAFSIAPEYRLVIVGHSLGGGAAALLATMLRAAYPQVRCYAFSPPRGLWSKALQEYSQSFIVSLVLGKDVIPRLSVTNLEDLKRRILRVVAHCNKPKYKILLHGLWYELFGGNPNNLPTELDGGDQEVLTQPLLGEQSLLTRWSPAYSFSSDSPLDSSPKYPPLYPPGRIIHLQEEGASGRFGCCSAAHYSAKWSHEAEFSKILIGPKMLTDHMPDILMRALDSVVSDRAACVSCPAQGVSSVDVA
Cardio protect: cardioprotection against H2O2-induced cell death, primary screen, uHTS, H9c2 cells, ATPLite luminescence | AID 588492, 2011 | H9c2 cardiomyocytes, H2O2 injury protection, 2 h | 0.63% of 360,000 active | protection from H2O2 cell death, % at 20 µM;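 active = compounds giving at least 50% protection of heart cells from peroxide-induced death in the single-dose screen, raw or plate-pattern-corrected value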;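 note: 0% = DMSO wells with peroxide and 100% = DMSO wells without peroxide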
ABHD5-PLIN5 inh: ABHD5-PLIN5 interaction inhibitors, primary screen, cell lysate, split luciferase complementation, luminescence; 0.78% of 360,000 active; inhibition, % at 4 µM; AID 602281, 2012; Split G. princeps luciferase complementation, 4 h; Perilipin-5 (Homo sapiens) + 1-acylglycerol-3-phosphate O-acyltransferase ABHD5 (Homo …;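 active = inhibition above the mean inhibition across every tested compound plus 3 SD, cut at about 22% in these data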;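 note: 0% = DMSO only wells and the 100% control is not disclosed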
sPLA2-III inh: human group III sPLA2 inhibitors, primary screen, biochemical, QFRET, BODIPY PC-A2 liposome substrate. QFRET BODIPY PC-A2 liposome hydrolysis, fluorescence. inhibition, % at 12.2 µM. 0.56% of 370,000 active. AID 743126, 2013;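 active = inhibition above mean plus 3 SD of compounds lying within the high and low control bounds, cut at about 19% in these data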;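 note: 0% = median of test compound wells and 100% = no enzyme DMSO wells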
Rtt109 HAT inh: inhibitors of C. albicans Rtt109/Vps75 HAT, primary screen, biochemical, ThioGlo CoA-SH fluorescence, plate reader | Histone acetyltransferase RTT109 (Candida albicans (strain SC5314 / ATCC MYA-2876)), … | purified Rtt109/Vps75, 4 h | inhibition, % at 34.9 µM | 0.16% of 330,000 active | AID 540336, 2011;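 active = inhibition of at least 50% in every replicate; inconclusive = best replicate reaches 50% inhibition but some replicates fall short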
ABHD5-PLIN5 conf: ABHD5-PLIN5 interaction inhibitors, confirmation, biochemical, luminescence; shares compounds with ABHD5-PLIN5 inh; inhibition, % at 4 µM; 67% of 2,200 active; in the data active = inhibition above about 23%;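 note: 0% = DMSO vehicle wells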
HNF4 counter: HNF4 dimerization inhibitors, counter-screen for ABHD5-PLIN5 interaction inhibitor project, biochemical, split-luciferase complementation, luminescence; shares compounds with ABHD5-PLIN5 inh; inhibition, % at 4 µM; 77% of 2,200 active; AID 651674, 2012;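 active = mean inhibition across replicate wells exceeding the computed hit threshold, cut at about 13% in these data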;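 note: light from luciferase halves that rejoin when HNF4 fusion proteins dimerize; 0% = DMSO only wells and the 100% control is not given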
Myeloid diff: inducers of myeloid progenitor differentiation, confirmation, cell-based, GFP/Mac1 flow cytometry, cherry pick 01; shares compounds with Myeloid diff 2; ER-HoxA9 myeloid progenitors, GFP/Mac1 double-positive flow; calls only; 2% of 2,300 active; AID 651706, 2012;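 active = share of green or green-and-red cells above 9 and 9% in run 1 or 4 and 3% in run 2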
GFP autofluor: compound fluorescence in myeloid differentiation counter-screen. shares compounds with Myeloid diff 2. AID 651707. 7.4% of 2,300 active. ER-HoxA9 myeloid progenitors, no estrogen, GFP autofluorescence flow cytometry; vehicle wells 0%, positive control 100%. fluorescence response, % (test concentration not listed);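 active = over 5% cells positive for green fluorescent reporter, or over 2% positive for both it and APC stain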;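 note: range taken on the double positive population between DMSO and positive control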
sPLA2 confirm: human group III sPLA2 inhibitors, confirmation, biochemical, QFRET, triplicate. inhibition, % at 12.2 µM. AID 743280, 2014. shares compounds with sPLA2-III inh. recombinant hGIII-sPLA2, BODIPY PC-A2 QFRET fluorescence. 34% of 2,000 active;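 active = mean inhibition across triplicates above the hit cutoff set in the earlier primary screen, cut at about 19% in these data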;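 note: 0% = enzyme with DMSO and 100% = DMSO wells lacking enzyme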
BODIPY interf: 535nm fluorescence optical interference, confirmation, artefact control for HGIII-sPLA2 inhibitor project, biochemical, QFRET | 8.5% of 2,000 active | AID 743282, 2014 | inhibition, % at 12.2 µM | shares compounds with sPLA2-III inh | BODIPY FL product fluorescence interference;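 active = average inhibition above the solvent-only control mean plus 3 SD, cut at about 6% in these data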;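 note: 0% = DMSO with substrate plus product and 100% = DMSO with substrate alone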
BODIPY interf DR: 535nm fluorescence optical interference, dose response, artefact control for HGIII-sPLA2 inhibitor project, biochemical, QFRET | shares compounds with sPLA2-III inh | BODIPY FL product fluorescence interference, cell-free | IC50, µM | 240 tested, under 10 active | AID 743455, 2014;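 active = IC50 at or below 10 µM; inactive = IC50 above 10 µM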
An asterisk follows results filed as active; i = inactive; ? = inconclusive; / = not tested or not shown; + = active, no number.

SMILES	Myeloid diff 2	DAGLB inh	Cardio protect	ABHD5-PLIN5 inh	sPLA2-III inh	Rtt109 HAT inh	ABHD5-PLIN5 conf	HNF4 counter	sPLA2 confirm	BODIPY interf	others
O=C(COC(=O)CN1C(=O)NC2(CCCC2)C1=O)Nc1ccc(C(F)(F)F)cc1[N+](=O)[O-]	i	0	1	9	4	1	/	/	/	/
CN(C)c1ccc(C=c2c3cc([N+](=O)[O-])ccc3n3c2cc(-c2ccccc2)[n+]3C)cc1	?	34	-20	26*	48*	6	101*	48*	98*	-9	BODIPY interf DR=>122
CN(C)S(=O)(=O)c1cccc(C(=O)N/N=C\c2ccc(-c3ccccn3)cc2)c1	/	/	/	/	6	/	/	/	/	/
CC[n+]1ccc(/C=C/c2ccc(N(C)C)cc2)c2ccccc21	+	16	-40	28*	24*	-12	32*	33*	46*	-11	BODIPY interf DR=>122
Cc1ccc(/C=C/C(=O)N2CCc3ccccc32)o1	i	0	-17	24*	-6	13	16	50*	/	/	Myeloid diff=i;GFP autofluor=0
COc1cc(N(C)C)ccc1C=c1c2ccccc2n2c1cc(-c1ccccc1)[n+]2C	/	34	-20	24*	45*	-1	22	26*	52*	-19	BODIPY interf DR=>122
N#Cc1nc(COc2ccccc2)oc1N1CCCCCC1	i	-6	8	-9	-1	7	/	/	/	/
O=C1C=CC(=O)N1c1ccc2c(c1)C(NC(=O)C(F)(F)F)c1ccccc1-2 (stereo unspecified)	i	2	-11	34*	19*	-6	56*	99*	4	-4
COc1cc(C2C3=C(CC(C)(C)CC3=O)Nc3ccccc3N2C(C)=O)cc(OC)c1OC (stereo unspecified)	i	-2	2	-7	0	42	/	/	/	/	Myeloid diff=i;GFP autofluor=0
Cc1cccc(C)c1NC(=O)C(c1ccc(-c2ccccc2)cc1)n1c(=O)c(-c2ccco2)nc2ccccc21 (stereo unspecified)	i	/	/	90*	20*	/	96*	27*	13	-12
O=C(Cc1ccccc1)NN=Cc1ccccc1	i	-1	-1	-6	-1	-22	/	/	/	/
CCCS(=O)(=O)Nc1cccc(-c2nc3cccnc3s2)c1	i	0	0	12	-11	-1	/	/	/	/
CCn1c(=O)c([N+](=O)[O-])c(Cl)c2ccccc21	?	1	-15	41*	/	5	71*	95*	/	/
CC(C)(C)OC(=O)N[C@@H](Cc1ccccc1)C(=O)N1CCC(C(=O)O)CC1	i	0	2	-4	9	-13	/	/	/	/	Myeloid diff=i;GFP autofluor=0
C[C@H]1CCC/C=C/[C@@H]2C[C@H](O)C[C@H]2[C@H](O)[C@H](S(=O)c2ccc(O)cc2)CC(=O)O1 (stereo partly specified)	/	-3	6	-47	-8	-1	/	/	/	/
CC[n+]1c(/C=C/c2ccc(N(C)C)cc2)ccc2ccccc21	/	16	-22	29*	25*	13	27*	28*	43*	-14	BODIPY interf DR=>122
C#CC[N+](C)(C)CCCCCCCCCCCC	i	4	-9	23*	23*	24	16	6	-6	-33
CCOc1ccc(NS(=O)(=O)c2ccc(NC(=S)NC(=O)CC(C)C)cc2)cc1	i	-1	-24	-7	-32	21	/	/	/	/	Myeloid diff=i;GFP autofluor=2
CCCCCCCCCc1conc1C(=O)/C=C/c1ccco1	i	/	/	25*	24*	/	26*	21*	-2	-7
Cc1ccc2nc(/C(C#N)=C\c3ccc(N4CCOCC4)o3)[nH]c2c1	+	-23	-1	24*	-8	4	31*	44*	/	/	Myeloid diff=i;GFP autofluor=29*
CC(C)(C)c1cc(C(=O)N/N=C/c2ccc(F)cc2)n(-c2ccccc2)n1	i	-3	-2	-1	10	6	/	/	/	/
CCCCCNC(=O)C(c1cccc2ccccc12)n1c(=O)c(-c2ccco2)nc2ccccc21 (stereo unspecified)	i	/	/	84*	22*	/	82*	35*	7	-14
Cc1ccc2c(c1)C(=O)C(=O)N2Cc1ccc(Cl)cc1	?	0	-11	33*	21*	-2	37*	52*	23*	1
CN(C)c1ccc(C=c2c3ccccc3n3c2c2c([n+]3C)CCCC2)cc1	?	22	-20	29*	39*	5	28*	36*	49*	-24	BODIPY interf DR=>122
O=C1/C(=C\c2ccco2)SC(=S)N1Cc1ccccc1	i	13	-6	-8	14	0	/	/	/	/	Myeloid diff=i;GFP autofluor=1
CN(Cc1ccccc1)C(=O)CN(C)S(=O)(=O)c1ccc(F)cc1	i	-1	0	-1	2	1	/	/	/	/
CCOC(=O)c1c(CSC(=N)N)n(-c2ccccc2)c2cc(Br)c(OC(C)=O)cc12	i	-13	-26	32*	44*	1	29*	30*	35*	-19	BODIPY interf DR=>122
